Experimental data taken from PubChem BioAssay (EPA / NIEHS).
Values joined by “and” are separate entries in the source; they are usually repeats but may differ in a detail not shown here. Equal entries are not always repeated. Results filed as inconclusive are left out. Where a structure was tested more than once in an assay, its records may differ in their call. Active and inactive are the calls of the source. Rule for the calls: active = hit-call score of the fitted dose curve at least 0.9, where 1 is the maximum; inconclusive = response in the unintended direction; inactive = score below 0.9.

How the values were obtained:
[1] = TOX21_p53_BLA_p2_viability: Viability Assessment in the Tox21 HCT-116 p53 Agonism Beta-lactamase Assay, Phase 2 (AID 2283591);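 note: actives lower the ATP signal meaning cytotoxicity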
In short: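 HCT116 p53-bla cells, 4000/well, dosed after 5 h plating (217-fold dilution of DMSO stocks) and incubated 16 h at 37C. Viability taken as cellular ATP by CellTiter-Glo luminescence after 30 min RT; signal loss marks cytotoxicity.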

[2] = target: Cellular tumor antigen p53 (Homo sapiens) (UniProt P04637); experiment: TOX21_p53_BLA_p2_ratio: Tox21 HCT-116 p53 Agonism Beta-lactamase Assay, Ratio, Phase 2 (AID 2283592)
In short: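 First, HCT116 reporter cells settle for 5 h at 37C. Next, DMSO compound solutions are pinned in (217-fold dilution) and left 16 h. Finally, CCF4-AM substrate is loaded 2 h at room temperature and the 460/530 nm ratio read.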

[3] = TOX21_p53_BLA_p3_viability: Viability Assessment in the Tox21 HCT-116 p53 Agonism Beta-lactamase Assay, Phase 3 (AID 2283593);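 note: cells exposed to compound for 16 h before reading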
In short: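 HCT116 cells, 4000/well, dosed 5 h after plating by pin transfer (217-fold dilution from DMSO stock) and incubated 16 h at 37C, 5% CO2. Viability read as ATP luminescence with CellTiter-Glo after 30 min at room temperature.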

[4] = target: Cellular tumor antigen p53 (Homo sapiens) (UniProt P04637); experiment: TOX21_p53_BLA_p3_ratio: Tox21 HCT-116 p53 Agonism Beta-lactamase Assay, Ratio, Phase 3 (AID 2283596)
In short: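 Cells were seeded at 4000/well, rested 5 h at 37C, then dosed with DMSO compound solutions (217-fold dilution) for 16 h. CCF4-AM substrate was loaded for 2 h at room temperature, and the 460/530 nm emission ratio was fitted for gain of signal versus DMSO.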

[5] = TOX21_p53_BLA_p4_viability: Viability Assessment in the Tox21 HCT-116 p53 Agonism Beta-lactamase Assay, Phase 4 (AID 2283597);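 note: hits lower the luminescence signal meaning cytotoxicity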
In short: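 4000 HCT116 cells per well; 5 h attachment; compounds from DMSO, 217-fold dilution; 16 h at 37C. Then CCF4-AM, 2 h RT, followed by CellTiter-Glo, 30 min RT, luminescence. Decrease = cytotoxicity.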

[6] = target: Cellular tumor antigen p53 (Homo sapiens) (UniProt P04637); experiment: TOX21_p53_BLA_p5_ratio: Tox21 HCT-116 p53 Agonism Beta-lactamase Assay, Ratio, Phase 5 (AID 2283599)
In short: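 HCT-116 p53-bla cells (4000/well) plated 5 h, dosed with compound (217-fold DMSO dilution) for 16 h at 37 C; CCF4-AM substrate 2 h at room temperature. Activity is the 460/530 nm emission ratio (405 nm excitation), fitted in gain-of-signal direction versus DMSO.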

[7] = TOX21_p53_BLA_p5_viability: Viability Assessment in the Tox21 HCT-116 p53 Agonism Beta-lactamase Assay, Phase 5 (AID 2283600)
In short: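 Decreased CellTiter-Glo luminescence denotes lost viability. Exposure: 16 h at 37C, 5% CO2, with compounds from DMSO stocks diluted 217-fold in wells of 4000 cells.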

[8] = target: Cellular tumor antigen p53 (Homo sapiens) (UniProt P04637); experiment: TOX21_p53_BLA_p4_ratio: Tox21 HCT-116 p53 Agonism Beta-lactamase Assay, Ratio, Phase 4 (AID 2283601)
In short: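 HCT-116 p53 beta-lactamase reporter cells (4000/well) preincubated 5 h, then compound (217-fold dilution of DMSO stock) for 16 h at 37C. CCF4-AM substrate added 2 h at room temperature; 460/530 nm emission ratio fitted upward versus DMSO.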

[9] = Tanguay_ZF_120hpf_MORT_legacy: (Legacy) Oregon State University Tanguay Lab 120 Hour Post-fertilization zebrafish Assay for Mortality (AID 2283633);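 for AC50: fitted as increase in binary mortality versus DMSO negative control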
In short: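 Dechorionated Tropical 5D wild-type zebrafish embryos, one per well from 6 hpf, static exposure in 0.64% DMSO at 28C until 120 hpf. Mortality scored as binary by brightfield microscopy at 24 and 120 hpf.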

[10] = Tanguay_ZF_120hpf_YSE_legacy: (Legacy) Oregon State University Tanguay Lab 120 Hour Post-fertilization zebrafish Assay for Yolk Sac Edema (AID 2283634)
In short: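 Dechorionated Tropical 5D wild-type zebrafish embryos were exposed statically, one per well, from 6 to 120 hpf at 28C in 0.64% DMSO. Yolk sac edema was scored present/absent by brightfield at 120 hpf, and dead embryos were excluded.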

[11] = Tanguay_ZF_120hpf_AXIS_legacy: (Legacy) Oregon State University Tanguay Lab 120 Hour Post-fertilization zebrafish Assay for Body Axis Malformation (AID 2283635);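 for AC50: potency for an increased fraction of larvae scored with body axis malformation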
In short: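 Dechorionated wild-type Tropical 5D zebrafish embryos, one per well, statically exposed from 6 hpf to 120 hpf at 28C in 0.64% DMSO final. Body axis malformation scored present/absent by brightfield microscopy at 120 hpf; dead embryos excluded.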

[12] = Tanguay_ZF_120hpf_EYE_legacy: (Legacy) Oregon State University Tanguay Lab 120 Hour Post-fertilization zebrafish Assay for Eye Malformation (AID 2283636);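 note: binary presence or absence of eye malformation scored by brightfield in 120 hpf larvae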
In short: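 5D wild-type embryos, pronase-dechorionated at 4 hpf; static exposure 6–120 hpf, 28C, dark; DMSO 0.64% final; 5uM trimethyltin chloride positive control. Binary eye-defect scoring at 120 hpf; dead embryos not scored.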

[13] = Tanguay_ZF_120hpf_SNOU_legacy: (Legacy) Oregon State University Tanguay Lab 120 Hour Post-fertilization zebrafish Assay for Snout Malformation (AID 2283637)
In short: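 Binary brightfield scoring of snout malformation at 120 hpf. Dechorionated 5D wild-type embryos, one per well, static exposure from 6 hpf at 28C, sealed and dark; final DMSO 0.64% (vol/vol), DMSO as baseline; 5uM trimethyltin chloride positive control.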

[14] = Tanguay_ZF_120hpf_JAW_legacy: (Legacy) Oregon State University Tanguay Lab 120 Hour Post-fertilization zebrafish Assay for Jaw Malformation (AID 2283638)
In short: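 Dechorionated Tropical 5D wild-type zebrafish embryos, one per well, exposed statically from 6 hpf to 120 hpf at 28C in 0.64% DMSO. Jaw malformation was scored by brightfield microscopy as present or absent. It was not scored in dead embryos.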

[15] = Tanguay_ZF_120hpf_OTIC_legacy: (Legacy) Oregon State University Tanguay Lab 120 Hour Post-fertilization zebrafish Assay for Otic Vesicle Malformation (AID 2283639)
In short: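 Wild-type zebrafish larvae, whole-embryo exposure from early stage to 120 hpf at 28C. Binary brightfield scoring of otic vesicle morphology, fitted in the positive direction against the DMSO baseline.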

[16] = Tanguay_ZF_120hpf_PE_legacy: (Legacy) Oregon State University Tanguay Lab 120 Hour Post-fertilization zebrafish Assay for Pericardial Edema (AID 2283640)
In short: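 Tropical 5D wild-type zebrafish embryos were statically exposed until 120 hpf at 28C, with 0.64% DMSO final. Pericardial edema was scored by brightfield as present or absent; endpoints were not scored in dead embryos.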

[17] = Tanguay_ZF_120hpf_BRAI_legacy: (Legacy) Oregon State University Tanguay Lab 120 Hour Post-fertilization zebrafish Assay for Brain Malformation (AID 2283641)
In short: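 Tropical 5D wild-type zebrafish embryos exposed statically until 120 hpf at 28C, 0.64% DMSO final, sealed and dark. Brain malformation scored present/absent by brightfield at 120 hpf; dead embryos excluded. Trimethyltin chloride 5uM positive control.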

[18] = Tanguay_ZF_120hpf_SOMI_legacy: (Legacy) Oregon State University Tanguay Lab 120 Hour Post-fertilization zebrafish Assay for Somite Malformation (AID 2283647)
In short: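 Dechorionated Tropical 5D wild-type zebrafish embryos, one per well from 6 hpf, statically exposed at 28C to 120 hpf in 0.64% DMSO; somite malformation scored present/absent by brightfield; trimethyltin 5 uM positive control; dead embryos not scored.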

[19] = Tanguay_ZF_120hpf_PFIN_legacy: (Legacy) Oregon State University Tanguay Lab 120 Hour Post-fertilization zebrafish Assay for Pectoral Fin Malformation (AID 2283648);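 note: each larva judged yes or no for fin defect by brightfield with dead larvae skipped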
In short: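 Binary pectoral fin malformation call at 120 hpf by brightfield microscopy; 5D wild-type zebrafish, chorion removed at 4 hpf, one embryo per well from 6 hpf, static exposure at 28C; DMSO (0.64% final) as baseline.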

[20] = ATG_XTT_Cytotoxicity: Cytotoxicity Assessment in the Attagene TRANS-FACTORIAL HepG2 Assay (AID 2283584)
In short: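 HepG2 cells transiently transfected with GAL4-UAS multiple reporter units, dosed 24 h; cytotoxicity read by XTT as loss of signal versus DMSO baseline.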

Measured: AC50

Cellular tumor antigen p53 (Homo sapiens), sequence (P04637 whole entry, looked up): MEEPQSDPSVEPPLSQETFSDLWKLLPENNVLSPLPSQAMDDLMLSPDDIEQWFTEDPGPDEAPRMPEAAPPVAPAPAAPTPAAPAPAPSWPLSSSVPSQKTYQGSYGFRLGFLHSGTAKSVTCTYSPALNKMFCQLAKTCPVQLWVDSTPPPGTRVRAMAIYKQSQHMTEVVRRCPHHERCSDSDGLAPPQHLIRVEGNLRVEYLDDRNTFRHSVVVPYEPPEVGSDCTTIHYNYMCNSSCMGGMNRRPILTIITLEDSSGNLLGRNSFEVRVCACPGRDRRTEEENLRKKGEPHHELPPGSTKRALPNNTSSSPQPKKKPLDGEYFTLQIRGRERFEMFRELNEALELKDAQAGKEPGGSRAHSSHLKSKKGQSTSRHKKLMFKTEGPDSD

CCN(CC)C(=O)c1cc(S(=O)(=O)Cc2ccccc2)c(N2CCC(c3ccccc3)CC2)cc1N(CC)CCN(C)C
active: [1] 29.4 µM and 33.5 µM | [3] 30.3 µM | [5] 17.9 µM and 25.1 µM | [7] 40.1 µM | [8] 32.6 µM and 42.6 µM | [9] 11.7 µM | [11] 18.2 µM | [13] 18 µM | [17] 13.8 µM
inactive: [2] | [3] | [4] | [6] | [10] | [12] | [14] | [15] | [16] | [18] | [19]

Cc1cc2c(cc1C(F)(F)F)N(C(=O)Nc1ccc(Oc3cccnc3C)nc1)CC2
not listed: [6] | [19] | [20]
inactive: all other assays above

CCN(Cc1cccnc1)C(=O)c1cccc(Cl)c1[C@]1(C)C(=O)N(Cc2ccc(OC)cc2OC)c2ccc(Cl)cc21
active: [2] 43.2 µM | [4] 40.9 µM | [6] 52.1 µM | [8] 44.5 µM | [9] 6.06 µM
not listed: [12] | [20]
inactive: all other assays above

CC[C@@H]1C[C@H](N(Cc2cc(C(F)(F)F)cc(C(F)(F)F)c2)C(C)=O)c2cc(C(F)(F)F)ccc2N1C(=O)OC(C)C
not listed: [1] | [3] | [20]
inactive: all other assays above

CN1C(=O)CC[C@H]1c1cccnc1
not listed: [5] | [6] | [15]
inactive: all other assays above

O=c1ccc2ccccc2o1
not listed: [3] | [20]
inactive: all other assays above
